Assay results: the supplement of paper PMC6518042
Unmarked numbers belong to inactive results.

Test system: Pectobacterium parmentieri SCC3193
Assay: DuctApe activity index (growth/respiration on compound as sole nutrient source, blank-subtracted) (activity index (0-3)); higher = stronger utilization of the compound, active = 3 or more
Details: nutrient role (plate category): carbon
Protocol: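 Biolog Phenotype Microarray plates PM1, PM2A (carbon), PM3 (nitrogen) and PM4 (phosphorus/sulfur) inoculated with P. parmentieri SCC3193 in M9-C minimal salts medium with Biolog dye A, and read in the OmniLog for 46 h. Each well was tested in triplicate and the experiment was run twice. DuctApe computed a blank-subtracted activity index (AV, 0-3) from the mean curves; growth is positive at AV >= 3 and negative at AV <= 2.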

Structure (SMILES) | DuctApe activity index
C[C@@H]1OC(O)[C@H](O)[C@H](O)[C@H]1O (stereo partly drawn) [L-Rhamnose] | 3 (active)
CCCC(=O)C(=O)O [a-Keto-Valeric acid] | 0
CCCCCCCC/C=C\CCCCCCCC(=O)OCCOCC(OCCO)C1OCC(OCCO)C1OCCO (configuration not stated) [Tween 80] | 0
OC[C@@H](O)[C@@H](O[C@@H]1O[C@H](CO)[C@H](O)[C@H](O)[C@H]1O)[C@H](O)[C@@H](O)CO [D-Lactitol] | 0
OC[C@H]1O[C@@H](O[C@H]2[C@H](O)[C@@H](O)[C@@H](O)O[C@@H]2CO)[C@H](O)[C@@H](O)[C@H]1O [a-D-Lactose] | 3 (active)
CCC(=O)C(=O)O [a-Ketobutyric acid] | 0
CCCCCC(=O)O [Caproic acid] | 0
O=C(O)[C@H]1O[C@@H](O)[C@H](O)[C@@H](O)[C@H]1O [Pectin] | 3 (active)
CO[C@H]1O[C@H](CO)[C@@H](O)[C@H](O)[C@@H]1O [a-Methyl-D-Mannoside] | 0
O=C(O)C[C@H](O)C(=O)O [L-Malic acid] | 3 (active)
CC(=O)N[C@@H](CO)[C@@H](O)[C@H](O)[C@H](O)CO [N-Acetyl-D-Glucosaminitol] | 0
OC[C@H]1O[C@@H](O[C@H]2[C@H](O)[C@@H](O)[C@H](O[C@H]3[C@H](O)[C@H](O)[C@H](O[C@@H]4[C@H](O)[C@H](O)[C@H](O)O[C@@H]4CO)O[C@@H]3CO)O[C@@H]2CO)[C@@H](O)[C@@H](O)[C@@H]1O [Mannan] | 0
C[C@@H](O)CC(=O)O [b-Hydroxybutyric acid] | 0
O=C(O)[C@H](O)[C@@H](O)[C@H](O)[C@H](O)CO [D-Gluconic acid] | 3 (active)

Same assay, conditions: nutrient role (plate category): nitrogen

Structure (SMILES) | DuctApe activity index
NCCO [Ethanolamine] | 0
NO [Hydroxylamine] | 0
CC(O)C(N)=O (racemic) [DL-Lactamide] | 0
C[C@H](N)C(=O)N[C@@H](CCC(=O)O)C(=O)O | 1
OC[C@H]1O[C@@H](n2cnc3c(O)nc(O)nc32)[C@H](O)[C@@H]1O [Xanthosine] | 0
Oc1nc(O)c2nc(O)[nH]c2n1 [Uric acid] | 0
NC(=O)C[C@@H](N)C(=O)O [D-Asparagine] | 1
C[C@H](N)C(=O)N[C@H](C(=O)O)[C@@H](C)O | 0
N[C@@H](Cc1c[nH]c2ccccc12)C(=O)O [L-Tryptophan] | 1
NCCCCCC(=O)O [e-Amino-N-Caproic acid] | 0

Same assay, conditions: nutrient role (plate category): phosphate & sulphur

Structure (SMILES) | DuctApe activity index
N[C@H](CS)C(=O)O [D-Cysteine] | 1
O=P(O)(O)OP(=O)(O)O [Pyrophosphate] | 1
O=C(O)COP(=O)(O)O [Phospho-Glycolic acid] | 1
CSC[C@H](N)C(=O)O [S-Methyl-L-Cysteine] | 1
N[C@H](COP(=O)(O)O)C(=O)O [O-Phospho-D-Serine] | 2
NC(=O)CCCCC1CCSS1 (racemic) [DL-Lipoamide] | 1
Nc1nc2c(ncn2[C@@H]2O[C@H](CO)[C@@H](O)[C@H]2OP(=O)(O)O)c(=O)[nH]1 [Guanosine 2`-Monophosphate] | 2
Cc1cn([C@H]2C[C@H](O)[C@@H](COP(=O)(O)O)O2)c(=O)[nH]c1=O [Thymidine 5`-Monophosphate] | 2
Nc1ccn([C@@H]2O[C@H](COP(=O)(O)O)[C@@H](O)[C@H]2O)c(=O)n1 [Cytidine 5`-Monophosphate] | 1
Nc1nc2c(ncn2[C@@H]2O[C@H](COP(=O)(O)O)[C@@H](O)[C@H]2O)c(=O)[nH]1 [Guanosine 5`-Monophosphate] | 1
Nc1ncnc2c1ncn2[C@@H]1O[C@H](COP(=O)(O)O)[C@@H](O)[C@H]1O [Adenosine 5`-Monophosphate] | 1
O=C(O)C(O)COP(=O)(O)O [D-3-Phospho-Glyceric acid] | 2
C[S+]([O-])CC[C@H](N)C(=O)O (stereo partly drawn) [L-Methionine Sulfoxide] | 1
